Rows were chosen to be rich in hits. Some 1.1% of all compounds tested hit in one or more screens of this group.
CIT2-GFP yeast: yeast TOR pathway CIT2-GFP modulation; S. cerevisiae CIT2-GFP strain, flow cytometry, 3 h; 100 means same as DMSO wells; GFP response vs DMSO, % at 10 µM; 0.065% of 320,000 active; AID 2029;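 active = GFP response relative to DMSO above a set limit, near the screen mean plus 3 SD, cut at about 150% in these data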;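 also: ratio of well median GFP fluorescence to mean of DMSO wells on the plate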
LAP4 TOR yeast: modulators of TOR pathway LAP4-GFP in S. cerevisiae | S. cerevisiae LAP4-GFP multiplex, flow cytometry GFP, 3 h; median GFP as percent of DMSO wells | AID 2023 | 0.34% of 320,000 active | GFP response vs DMSO, % at 10 µM;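 active = GFP response vs DMSO above a set limit, about the screen mean plus 3 SD, cut at about 150% in these data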
VLA-4 inh: inhibition in a human VLA-4 binding assay; inhibition, % (about 7 µM as worked out from the volumes in the protocol); P13612; 0.2% of 330,000 active; VLA-4 expressing cells, ligand binding flow cytometry; AID 2557; in the data active = inhibition above about 50%
MEP2 TOR yeast: alters MEP2-GFP fluorescence in TOR pathway yeast screen | S. cerevisiae MEP2-GFP strain, flow cytometry GFP, 3 h; 100% = DMSO control level | GFP response vs DMSO, % at 10 µM | 0.51% of 330,000 active | AID 2016;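 active = GFP response versus DMSO above a set limit, roughly screen mean plus 3 SD, cut at about 180% in these data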;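 also: median GFP fluorescence of the barcode-gated MEP2-GFP cells per well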
AGP1 TOR yeast: yeast TOR pathway AGP1-GFP modulation. S. cerevisiae AGP1-GFP multiplex flow cytometry, 3 h; GFP as percent of DMSO wells. 0.02% of 320,000 active. GFP response vs DMSO, % at 10 µM;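 active = GFP response relative to DMSO above a set limit, near screen average plus 3 SD, cut at about 150% in these data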;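 also: median GFP channel fluorescence of the gated AGP1 strain per well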
RPL19A-GFP yeast: alters RPL19A-GFP fluorescence in TOR pathway yeast screen | S. cerevisiae RPL19A-GFP strain, flow cytometry, 3 h; hits give low values | percent response vs DMSO, % at 10 µM | 0.3% of 330,000 active;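 active = percent response vs DMSO below 50%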;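 also: median channel GFP fluorescence of the barcoded RPL19A-GFP strain; ratio of sample median GFP to plate DMSO average so 100% = DMSO; lower means less RPL19A-GFP as with rapamycin TOR inhibition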
VLA-4 allo CP: confirmation of allosteric modulators of human VLA-4 integrin. U937 cells, HUTS-21 LIBS mAb binding, flow cytometry; LDV ligand present at threefold Kd. 2% of 1,300 active. inhibition, % at 6.7 µM. shares compounds with VLA-4 inh; in the data active = inhibition above about 40%;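 also: 0% = ligand without compound and 100% = no ligand background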
An asterisk follows results filed as active; · = no result shown.

SMILES	CIT2-GFP yeast	LAP4 TOR yeast	VLA-4 inh	MEP2 TOR yeast	AGP1 TOR yeast	RPL19A-GFP yeast	VLA-4 allo CP
CSc1nc2nc(-c3ccccc3)cc(=O)n2[nH]1	101.1	107.0	92.7*	105.7	·	100.8	5.1
CCOc1cc(/C=C2\CCn3c2nc2cc(Cl)ccc2c3=O)ccc1O	92.8	104.4	0.6	94.9	98.4	98.3	·
CCOC(=O)/C(=C\c1ccc(OC(F)F)cc1)C1=Nn2c(nnc2-c2ccc(Cl)cc2)SC1	78.6	97.7	59.6*	102.4	91.0	98.2	50.7*
CCCN(CC(=O)Nc1ccccc1OC)C(=O)c1ccc2c(c1)NC(=O)C(C)S2 (stereo not drawn)	96.5	108.0	-1.8	103.5	100.4	95.8	·
Nc1nc(F)nc2c1ncn2[C@@H]1O[C@H](CO)[C@@H](O)[C@H]1O	86.8	95.9	6.2	93.7	93.7	95.3	1.2
CCC(C)(C)NC(=O)C(c1ccc(C)cc1)N(Cc1ccco1)C(=O)Cn1nnc2ccccc21 (stereo not drawn)	100.0	95.3	0.0	103.0	102.3	98.6	·
COc1ccc2c(c1)N(C)/C(=C1/SC(=NCc3ccccc3)N(c3ccccc3)C1=O)S2	98.8	105.8	90.5*	110.2	·	101.5	5.1
CC(C)(C)C(=O)Nc1cc(NC(=O)C(C)(C)C)cc(C(=O)Nc2c[nH]c(=O)[nH]c2=O)c1	102.5	104.8	4.5	101.6	107.8	103.9	·
O=C(NCCc1ccccc1)C1CCCN1C(=O)Nc1ccc(Cl)cc1 (stereo not drawn)	100.0	84.9	-2.9	107.0	92.9	99.7	·
COc1ccc(C(=O)NC(C)c2nnc(SCC(=O)Nc3nc4ccccc4s3)n2C)cc1 (stereo not drawn)	99.4	88.6	-9.8	97.6	87.7	89.3	4.4
O=C(c1ccc([N+](=O)[O-])s1)N1CCN(c2ccccn2)CC1	101.6	103.9	-1.8	105.0	110.0	105.2	·
C/C(CC(=O)Nc1cccc2c1CCCC2)=N\NC(=O)c1cccc2ccccc12	96.8	90.4	42.7	103.2	98.1	104.1	2.1
CC(Sc1nnnn1-c1ccccc1)C(=O)Nc1ccc(N2CCN(C)CC2)cc1 (stereo not drawn)	104.3	97.0	101.7*	102.4	100.3	102.2	0.6
O=C(NCc1cccc(Cl)c1)c1ccc2nc(N3CCOCC3)sc2c1	95.0	102.3	22.6	94.7	100.9	98.7	-0.1
Cc1cc(=O)oc2cc(OCC(=O)NCCCn3ccnc3)ccc12	106.7	93.8	6.6	99.6	102.2	96.1	·
COC1Cc2ccccc2N(C(N)=O)c2ccccc21 (stereo not drawn)	96.3	111.5	1.4	96.5	107.5	92.4	·
CN(Cc1ccccc1NS(=O)(=O)c1ccc2ccccc2c1)C1CCCCC1	110.2	104.9	-14.1	104.4	107.4	103.0	·
CCCCN(CCCC)CCn1cnc2c([nH]c3ccc(OC)cc32)c1=O	124.5	91.1	-3.8	92.5	101.7	95.3	-12.3
CCOCC(O)CNc1ccccc1 (stereo not drawn)	93.7	106.1	40.9	108.0	99.2	107.5	13.5
CCOc1cc(CNS(=O)(=O)c2ccc3c(c2)CC(=O)N3C)cc(OCC)c1OCC	106.4	97.9	-8.7	95.0	104.9	99.5	·
COc1ccc(Nc2cc(C(=O)NCCCOC(C)C)c3ccccc3n2)c(OC)c1	114.9	108.6	6.7	140.4	94.6	102.3	·
CCC(CC)NC(=O)Nc1ccc(F)c(Cl)c1	98.6	100.5	64.1*	102.6	100.7	97.0	7.0
CC(Cc1ccccc1)N1C(=O)c2cccc([N+](=O)[O-])c2C1=O (stereo not drawn)	87.7	115.0	8.5	100.0	89.8	100.1	·
COC(=O)[C@]1(Cc2ccccc2)N[C@H](CN(C)S(=O)(=O)c2ccc(-c3ccccc3)cc2)[C@@H]2C(=O)N(Cc3ccccc3)C(=O)[C@@H]21	87.1	89.3	-10.8	88.4	96.6	90.4	-2.1
CC1Cc2ccccc2N1c1ncnc(N)c1[N+](=O)[O-] (stereo not drawn)	95.8	120.4	52.6*	96.3	98.0	97.7	15.6
SMILES	CIT2-GFP yeast	LAP4 TOR yeast	VLA-4 inh	MEP2 TOR yeast	AGP1 TOR yeast	RPL19A-GFP yeast	VLA-4 allo CP
N#CC1=C(S)N=C(N)C(c2nc(-c3ccccc3)cs2)C12CCCC2 (stereo not drawn)	99.9	98.2	91.3*	119.2	·	96.4	-1.6
O=C(COC(=O)c1ccc(O)cc1)NCCC1=CCCCC1	97.9	94.9	60.7*	105.4	95.9	96.0	5.4
Cc1ccc(C)c(N2CCN(C(=O)c3ccc4nc(N5CCOCC5)sc4c3)CC2)c1	75.6	87.9	4.3	81.3	80.5	90.8	-0.8
COc1cc(C)nc(-n2nc(C)cc2OC)n1	108.1	112.2	-8.2	96.1	99.5	103.7	0.0
CCN1CCN(C(=O)c2cc(-c3ccco3)nc3ccccc23)CC1	91.5	96.0	9.1	100.5	99.7	95.1	·
O=C(CSc1ncnc2c1cnn2-c1ccccc1)NC1CCCC1	96.4	112.3	2.7	96.2	101.9	95.1	·
CCC1CCCCN1C(=O)COC(=O)c1cc(C)nc2ccccc12 (stereo not drawn)	103.3	106.1	-1.9	108.8	109.2	107.5	·
CN(C)S(=O)(=O)c1ccc2c(c1)nc(CCC(=O)NCCc1ccc(Cl)cc1)n2C	100.1	110.0	13.4	104.6	103.8	98.4	·
CCc1ccc(/C=C2\Oc3cc(OS(C)(=O)=O)ccc3C2=O)cc1	95.7	89.9	-1.2	95.7	95.9	106.1	·
O=C(NC(=S)NCc1ccc(-c2nc3ccccc3s2)cc1)c1ccco1	98.8	95.8	44.8	99.6	94.8	106.6	2.1
O=C(NCCN1CCCCC1)Nc1ccc(F)cc1F	108.6	99.8	-1.0	114.4	102.2	109.3	·
CCc1cccc(C)c1NC(=O)c1ccc2nc(N3CCOCC3)sc2c1	105.9	101.3	50.3*	104.2	107.0	101.7	4.4
CCN(C[C@H]1N[C@@](Cc2ccccc2)(C(=O)OC)[C@H]2C(=O)N(Cc3ccccc3)C(=O)[C@@H]12)S(=O)(=O)c1ccc(-c2ccccc2)cc1	98.8	85.0	-27.4	90.9	94.6	93.1	-4.8
COc1ccc(NC(=O)CSCCc2ccccn2)cc1OC	104.4	107.3	5.8	99.4	104.0	96.8	·
Cc1ccccc1NC(=O)Nc1ccc2c(c1)CCC2	98.1	78.2	8.7	98.6	96.1	103.6	·
N#Cc1ccc(CNC(=O)N2CCOCC2)cc1	108.2	102.1	45.1	106.8	104.4	99.7	0.5
CCn1cnc2c([N+](=O)[O-])c(NS(=O)(=O)c3ccc(C)cc3)ccc21	98.4	90.5	27.0	105.3	106.5	99.5	·

Screens: PubChem, NMMLSC
